Compounds without any hit were thinned out: in the full panel of roughly 83,000, 20% have a hit.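 Cell lines were cultured in 96-well plates, exposed to a single compound concentration, and assessed for percent growth 48 hours later.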 A number with no mark means an inactive call. Active and inactive are the calls of the source.

The test system of the test is NCI/ADR-RES ovarian. In words: NCI-60 one-dose screen, 48 h (100 = growth as untreated, 0 = no growth, -100 = all killed). The conditions noted are these: 10 µM unless noted. As for the experimental part:
Growth inhibition of the NCI/ADR-RES human […] tumor cell line is measured as a screen for anti-cancer activity. Cells are grown in 96 well plates and exposed to the test compound for 48 hours. Compounds are tested at a single concentration, which is 10^-5 M for most compounds. The reported endpoint is percent growth (GI% or GIPRCNT), where numbers from 0 - 100% represent growth inhibition, and numbers from -100% - 0 represent cell death. For example, a value of 40 represents 60% growth inhibition. A value of 0 means no net growth occurred over the course of the experiment. A value of -40 indicates 40% of cells at the beginning of the experiment died by the end of the experiment. A value of -100 means all cells are dead at the end of the experiment.
NCI-60 Human Tumor Cell Lines Screen was performed using the standard one-dose NCI protocol, which is described in more detail at https://dtp.cancer.gov/discovery_development/nci-60/default.htm.
Compounds with GIPRCNT values below 10 were considered active. Activity score was based on GIPRCNT using the following formula: […]
Score is 0 for GIPRCNT values of 100 or above, 50 for GIPRCNT values of 0, and 100 for GIPRCNT values of -100.
`CC(=O)O[C@H]1CC[C@]2(C)[C@H]3CC=C4[C@@H]5CC(C)(C)CC[C@]5(C(=O)OCC(COC(=O)C(Cl)Cl)(COC(=O)C(Cl)Cl)NC(=O)C(Cl)Cl)CC[C@@]4(C)[C@]3(C)CC[C@H]2C1(C)C`: the growth is 78%.

Take `Nc1nc(NC2CC2)cc(-c2cccc(Cl)c2Cl)n1`: the growth was 25%.

Regarding `Cc1ccc(C(=O)CC(=O)C(F)(F)C(F)(F)C(F)(F)F)s1`, the growth was 105%.

For `CC(C)(C)[Si](C)(C)OC1[C@@H](O[Si](C)(C)C(C)(C)C)[C@@H](CNC(=O)NC(=O)NC(=O)CCl)O[C@H]1n1cnc2c(NC(=O)Nc3ccccc3)ncnc21` (stereo not given in full), the growth was 50.4%.

In the case of `Cn1cnc([N+](=O)[O-])c1S(=O)(=O)Oc1ccccc1`, the growth is 92%.

As to `O=P(O)(O)C(O)(Cc1cccnc1)P(=O)(O)O`, the growth was 102%.

On to `COc1ccc(CNc2c3ccccc3nc3ccccc23)cc1F`, for which the growth is 20.8%.

Take `CCOC(=O)C1=C(C)NC(=S)NC1c1ccccc1` (stereo not given): the growth was 109%.

For the molecule `CNCCCn1c2c(c3ccc(Cl)cc3c1=O)C(=O)c1cc(OC)cnc1-2`, the growth was 46.5%.

Take `Brc1ccsc1Br`: the growth is 116%.

In the case of `C=CCN1C(=O)/C(=c2\sc3n(c2=O)C2C(NN=3)N(CC)C(=O)N2CC)c2ccccc21` (stereo not given), the growth was -1.04% (active).

Turning to `COc1cnc2c(c1)C(=O)c1c-2n(CCCN2CCN(C)CC2)c(=O)c2cc(Cl)ccc12`, the growth is 44.8%.

Consider `CC(C)[C@@]12C[C@@H](OC(=O)C3CO3)[C@@](C)(O1)[C@@H]1CC[C@@H](C)[C@H]1[C@@H]2OC(=O)/C=C/c1ccccc1` (stereo not given in full), for which the growth was 59.4%.

Take `CCOC(=O)N1C2CCC(C2)N1C(=O)OCC`: the growth was 108%.

Regarding `CCCCOc1nc2ccccc2cc1/C=C/c1cc(/C=C/c2cc3ccccc3nc2OCCCC)n(-c2ccccc2)n1`, the growth was 106%.

Turning to `CCN1C(=O)N(CC)C2C1N=C(SC)N2/N=C/C=C/c1ccccc1OC` (stereo not given), the growth was -0.869% (active).

`CC(=O)NC1C(O[C@H]2C[C@H]3[C@@H]4CC=C5C[C@@H](O)CC[C@]5(C)[C@H]4CC[C@]3(C)[C@H]2[C@H](C)C(=O)CCC(C)C)OCC(O)C1O` (stereo not given in full): the growth was 88.8%.

For `COc1ccc(-c2nc3ccccc3n3cccc23)cc1`, the growth is 107%.

For `O=C(NCCN1CCCC1)n1cc(-c2ccncc2)c(-c2cc(O)cc(Cl)c2)n1`, the growth is 101%.

In the case of `Clc1nnc2c3ccccc3ccn12`, the growth was 112%.

As for `c1coc(CNc2c3ccccc3nc3ccccc23)c1`, the growth was 44.8%.

Turning to `COc1cc(OC)c2sc(-c3ccc(-n4cncc4-c4ccc(OC)c(N)c4)cc3)nc2c1`, the growth is 77.4%.

Take `Cc1ccccc1Nc1n[nH]c(Cc2ccccc2)n1`: the growth was 106%.

Turning to `C=CC(=O)N1CN(C(=O)C=C)CN(C(=O)C=C)C1`, the growth was 70.8%.

On to `O=C(/C=C/c1ccccc1Br)c1cccc(OCCCCOc2cccc(C(=O)/C=C/c3ccccc3Br)c2)c1`, for which the growth is 102%.

Regarding `NC(N)=N/N=C/c1ccc(Cl)cc1`, the growth is 79.9%.

Turning to `CC1(C)CC(=O)c2cc3c(N)c(C(=O)Nc4ccc(Cl)cc4)sc3nc2C1`, the growth is 114%.

Turning to `COc1ccc(-c2cnnn2-c2nonc2-n2cccc2)cc1`, the growth is 6.88% (active).

Take `CNC(=O)OC1C(O[C@H]2C[C@H]3[C@@H]4CC=C5C[C@@H](O)CC[C@]5(C)[C@H]4CC[C@]3(C)[C@H]2[C@H](C)C(=O)CCC(C)C)OCC(O)C1OC1OCC(O)C(O)C1OC(=O)c1ccc(OC)cc1` (stereo not given in full): the growth was 82.8%.

Regarding `Cc1ccc(Nc2cc(Cl)c([N+](=O)[O-])cc2[N+](=O)[O-])cc1`, the growth was 26.5%.

Turning to `COc1cc(NCC(O)CN(CC(C)C)CC(C)C)c2ncccc2c1` (stereo not given), the growth was 92.4%.

In the case of `CC(=O)Nc1ccc(/C=N/N2CCCCCC2)cc1`, the growth is 103%.

With `CN(C)c1nc(-c2cccs2)n2nc(-c3ccco3)cc2n1`, the growth is 93.5%.

`C/C(=N\NC(=O)CSc1nc2ccccc2c(=O)n1CCc1ccc(S(N)(=O)=O)cc1)c1ccc(Br)cc1`: the growth is 79.1%.

For the molecule `O=C(CCl)N1c2ccccc2Oc2ccc3ccccc3c21`, the growth was -11.9% (active).

Consider `O=C(Nc1ccncc1)C(=O)c1cn(S(=O)(=O)c2cccc(Cl)c2F)c2ccccc12`, for which the growth was 59.3%.

On to `CCCCCCCCCCCCCCCCCC(=O)[O][Sn]([CH2]CCC)([CH2]CCC)[CH2]CCC`, for which the growth is -86.6% (active).

Regarding `Cc1ccc(OC2=C(C#N)C(=N)N3C(=NN2)Sc2c(C)ccc(C)c23)cc1`, the growth is 101%.

As to `Cc1ccccc1NC(=O)c1sc2nc3c(cc2c1N)C(=O)CCC3`, the growth was 22.6%.

For `CN1C(=O)C(C2=NNC(c3ccccc3C(=O)O)C2)C(=O)N(C)C1=O` (stereo not given), the growth is 108%.

(Values after PubChem BioAssay (NCI).)
